The record followed here is PMC7862700, “An all-to-all approach to the identification of sequence-specific readers for epigenetic DNA modifications on cytosine”.

What all share (experiment): DAPPL (digital affinity profiling via proximity ligation, sequencing); 10 mM Tris-HCl pH 7.5, 50 mM NaCl, 1 mM DTT, 4% glycerol, room temperature, 30 min; GST-TFs on glutathione beads, 16-mer random dsDNA library, 0.1% formaldehyde crosslink after washing; high values mean tight binding
Conditions in all cases: protein: recombinant; tags: N-terminal GST; dsDNA, one strand shown

Assay [1] addresses T1, FLI1 (Homo sapiens, UniProt Q01543 1-452).
T1 sequence: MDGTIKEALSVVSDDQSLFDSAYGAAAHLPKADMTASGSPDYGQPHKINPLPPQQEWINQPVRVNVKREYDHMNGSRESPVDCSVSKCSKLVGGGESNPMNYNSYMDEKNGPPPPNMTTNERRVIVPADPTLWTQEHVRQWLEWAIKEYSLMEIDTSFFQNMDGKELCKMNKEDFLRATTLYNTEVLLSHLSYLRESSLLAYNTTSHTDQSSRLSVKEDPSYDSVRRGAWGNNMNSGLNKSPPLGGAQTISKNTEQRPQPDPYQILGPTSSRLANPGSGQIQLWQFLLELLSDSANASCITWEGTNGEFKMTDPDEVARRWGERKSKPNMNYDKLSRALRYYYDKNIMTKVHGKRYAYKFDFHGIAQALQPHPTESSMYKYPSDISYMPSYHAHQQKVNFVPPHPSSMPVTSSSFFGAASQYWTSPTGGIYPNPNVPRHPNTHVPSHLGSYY
The method, boiled down: (§1)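 Sequencing on an Illumina NextSeq500 followed washing, crosslinking with 0.1% formaldehyde, proximity ligation (BsaI/T4 ligase, 1 h, 37 °C) and PCR amplification of pools that had been incubated for 30 min at room temperature with 200 nmole of a random double-stranded 16-mer DNA library in Tris/NaCl/DTT/glycerol buffer. Each pool held DNA-barcoded human transcription factors, expressed in yeast as GST fusions and captured on glutathione beads, plus a tag-only sample. Binding signal is a hexamer's read frequency for a factor divided by its frequency in the tag-only sample.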

Assay [2] concerns the target T2, ELK1 (Homo sapiens, UniProt P19419 1-428).
T2 sequence: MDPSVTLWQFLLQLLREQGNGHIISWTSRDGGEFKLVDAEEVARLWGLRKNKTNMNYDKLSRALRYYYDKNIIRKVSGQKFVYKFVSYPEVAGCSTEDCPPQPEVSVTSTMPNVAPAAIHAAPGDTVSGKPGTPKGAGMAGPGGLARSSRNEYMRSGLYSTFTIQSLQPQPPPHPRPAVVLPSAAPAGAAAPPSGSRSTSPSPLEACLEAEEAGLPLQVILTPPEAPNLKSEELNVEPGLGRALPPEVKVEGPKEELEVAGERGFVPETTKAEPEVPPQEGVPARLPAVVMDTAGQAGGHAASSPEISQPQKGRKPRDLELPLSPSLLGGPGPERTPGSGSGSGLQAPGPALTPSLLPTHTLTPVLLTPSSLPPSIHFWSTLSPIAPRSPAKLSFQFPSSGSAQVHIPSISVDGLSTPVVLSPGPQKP
In a few lines: as §1

For assay [3], the target named is T3, GABPA (Homo sapiens, UniProt Q06546 1-454).
T3 sequence: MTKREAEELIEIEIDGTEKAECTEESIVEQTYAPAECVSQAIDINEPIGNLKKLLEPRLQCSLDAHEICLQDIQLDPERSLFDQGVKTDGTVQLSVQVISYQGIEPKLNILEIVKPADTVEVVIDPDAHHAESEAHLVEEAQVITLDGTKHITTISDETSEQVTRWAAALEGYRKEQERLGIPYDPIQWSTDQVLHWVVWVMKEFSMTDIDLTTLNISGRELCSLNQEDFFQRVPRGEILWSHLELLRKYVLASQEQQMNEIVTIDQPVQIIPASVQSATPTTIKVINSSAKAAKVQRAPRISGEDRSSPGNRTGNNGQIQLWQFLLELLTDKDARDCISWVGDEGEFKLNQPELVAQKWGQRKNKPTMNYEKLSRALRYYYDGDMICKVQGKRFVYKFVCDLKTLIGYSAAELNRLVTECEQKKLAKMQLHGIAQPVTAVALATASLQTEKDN
The method, boiled down:
as §1

Assay [4] deals with T4, ERG (Homo sapiens, UniProt P11308 1-479).
T4 sequence: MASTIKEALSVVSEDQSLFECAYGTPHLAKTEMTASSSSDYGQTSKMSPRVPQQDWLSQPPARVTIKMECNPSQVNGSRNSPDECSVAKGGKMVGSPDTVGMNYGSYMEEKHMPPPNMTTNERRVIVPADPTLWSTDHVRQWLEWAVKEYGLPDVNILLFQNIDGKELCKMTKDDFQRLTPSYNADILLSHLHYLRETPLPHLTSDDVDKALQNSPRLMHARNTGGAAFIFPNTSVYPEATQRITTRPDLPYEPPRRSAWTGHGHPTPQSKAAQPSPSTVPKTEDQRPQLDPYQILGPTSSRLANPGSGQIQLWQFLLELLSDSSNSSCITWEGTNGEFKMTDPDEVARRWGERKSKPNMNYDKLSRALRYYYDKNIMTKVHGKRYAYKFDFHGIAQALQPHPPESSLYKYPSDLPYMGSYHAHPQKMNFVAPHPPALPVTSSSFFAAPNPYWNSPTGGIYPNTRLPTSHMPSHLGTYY
In a few lines:
as §1

The target in assay [5] is ELF1 (Homo sapiens, UniProt P32519 1-619). In a few lines:
as §1

Assay [6] deals with T5, EHF (Homo sapiens, UniProt Q9NZC4 1-300).
T5 sequence: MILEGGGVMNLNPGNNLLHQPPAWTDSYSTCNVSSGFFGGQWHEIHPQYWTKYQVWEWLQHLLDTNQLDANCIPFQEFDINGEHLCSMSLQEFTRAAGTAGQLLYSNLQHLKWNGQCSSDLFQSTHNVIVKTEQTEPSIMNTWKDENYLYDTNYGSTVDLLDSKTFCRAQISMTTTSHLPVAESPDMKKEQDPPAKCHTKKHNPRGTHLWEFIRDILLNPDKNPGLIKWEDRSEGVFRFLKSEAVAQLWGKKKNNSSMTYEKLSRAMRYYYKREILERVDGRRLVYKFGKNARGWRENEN
The method, boiled down: as §1

For assay [7], the target named is T6, ELK3 (Homo sapiens, UniProt P41970 1-407).
T6 sequence: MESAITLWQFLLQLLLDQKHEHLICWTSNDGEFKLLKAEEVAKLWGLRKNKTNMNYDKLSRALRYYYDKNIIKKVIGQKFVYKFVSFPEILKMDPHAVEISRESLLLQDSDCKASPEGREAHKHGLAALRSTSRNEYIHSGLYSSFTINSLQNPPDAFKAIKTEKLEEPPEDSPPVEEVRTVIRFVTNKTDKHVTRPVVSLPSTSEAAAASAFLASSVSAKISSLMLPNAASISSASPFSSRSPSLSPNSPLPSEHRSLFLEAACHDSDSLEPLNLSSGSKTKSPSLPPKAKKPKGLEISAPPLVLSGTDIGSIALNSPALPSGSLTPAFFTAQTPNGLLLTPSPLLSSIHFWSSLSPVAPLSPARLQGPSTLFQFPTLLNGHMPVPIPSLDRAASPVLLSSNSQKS
In a few lines:
as §1

Assay [8] concerns the target T7, FEV (Homo sapiens, UniProt Q99581 1-238).
T7 sequence: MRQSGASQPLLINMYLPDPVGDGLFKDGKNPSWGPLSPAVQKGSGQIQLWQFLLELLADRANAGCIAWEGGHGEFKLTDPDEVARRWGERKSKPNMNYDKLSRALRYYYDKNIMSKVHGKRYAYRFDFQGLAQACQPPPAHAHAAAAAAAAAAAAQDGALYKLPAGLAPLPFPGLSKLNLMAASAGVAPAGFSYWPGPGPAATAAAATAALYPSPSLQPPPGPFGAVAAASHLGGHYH
In a few lines:
as §1

For assay [9], the target named is ETV5 (Homo sapiens, UniProt P41161 1-510). In a few lines: as §1
ETV5, sequence (P41161 whole entry): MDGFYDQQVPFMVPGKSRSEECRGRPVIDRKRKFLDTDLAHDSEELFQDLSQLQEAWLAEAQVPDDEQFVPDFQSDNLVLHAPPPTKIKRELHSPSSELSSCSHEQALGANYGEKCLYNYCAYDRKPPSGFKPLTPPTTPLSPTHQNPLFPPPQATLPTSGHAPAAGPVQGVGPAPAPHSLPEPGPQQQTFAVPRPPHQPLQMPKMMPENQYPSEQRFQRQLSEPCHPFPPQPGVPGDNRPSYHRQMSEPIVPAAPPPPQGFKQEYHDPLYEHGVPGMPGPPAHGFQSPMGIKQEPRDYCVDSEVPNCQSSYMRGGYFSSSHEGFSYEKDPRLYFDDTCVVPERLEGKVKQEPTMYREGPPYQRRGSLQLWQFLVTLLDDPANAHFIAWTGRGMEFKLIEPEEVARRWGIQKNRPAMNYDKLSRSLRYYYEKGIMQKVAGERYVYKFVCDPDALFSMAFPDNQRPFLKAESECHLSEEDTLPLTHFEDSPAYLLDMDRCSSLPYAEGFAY
Assay [10] deals with T8, SPIC (Homo sapiens, UniProt Q8N5J4 1-248).
T8 sequence: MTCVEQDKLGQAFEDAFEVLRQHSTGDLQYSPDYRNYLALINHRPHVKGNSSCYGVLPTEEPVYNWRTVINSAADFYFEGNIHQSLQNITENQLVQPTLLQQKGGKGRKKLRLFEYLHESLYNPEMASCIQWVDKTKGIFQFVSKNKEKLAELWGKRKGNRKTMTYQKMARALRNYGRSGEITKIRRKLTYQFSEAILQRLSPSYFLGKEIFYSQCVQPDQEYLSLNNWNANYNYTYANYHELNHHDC
The method, boiled down: as §1

Assay [11] addresses ELF4 (Homo sapiens, UniProt Q99607 1-663). In a few lines:
as §1

Assay [12] deals with T9, ELK4 (Homo sapiens, UniProt P28324-2 1-405).
T9 sequence: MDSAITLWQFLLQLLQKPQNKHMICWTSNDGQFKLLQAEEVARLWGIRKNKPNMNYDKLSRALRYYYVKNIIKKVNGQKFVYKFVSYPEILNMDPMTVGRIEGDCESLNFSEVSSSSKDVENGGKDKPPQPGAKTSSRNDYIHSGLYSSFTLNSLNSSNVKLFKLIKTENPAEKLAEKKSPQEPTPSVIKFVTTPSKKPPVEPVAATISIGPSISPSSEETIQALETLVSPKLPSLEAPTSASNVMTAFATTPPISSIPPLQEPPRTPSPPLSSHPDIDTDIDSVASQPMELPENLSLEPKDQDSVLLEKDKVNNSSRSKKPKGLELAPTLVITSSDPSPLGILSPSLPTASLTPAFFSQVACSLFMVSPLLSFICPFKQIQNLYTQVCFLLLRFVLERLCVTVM
The method, boiled down: as §1

Assay [13] concerns the target T10, ETV2 (Homo sapiens, UniProt O00321 1-342).
T10 sequence: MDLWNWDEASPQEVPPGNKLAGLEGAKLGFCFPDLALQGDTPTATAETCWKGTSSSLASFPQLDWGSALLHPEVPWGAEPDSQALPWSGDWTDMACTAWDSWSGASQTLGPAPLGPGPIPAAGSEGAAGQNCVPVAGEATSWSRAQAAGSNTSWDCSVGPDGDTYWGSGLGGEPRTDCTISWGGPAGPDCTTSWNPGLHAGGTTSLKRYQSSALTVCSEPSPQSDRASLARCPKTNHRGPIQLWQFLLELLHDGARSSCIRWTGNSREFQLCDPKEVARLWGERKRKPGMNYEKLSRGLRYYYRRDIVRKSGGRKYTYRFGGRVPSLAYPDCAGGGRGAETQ
In a few lines:
as §1

In assay [14] the target is T11, ELF3 (Homo sapiens, UniProt P78545 1-371).
T11 sequence: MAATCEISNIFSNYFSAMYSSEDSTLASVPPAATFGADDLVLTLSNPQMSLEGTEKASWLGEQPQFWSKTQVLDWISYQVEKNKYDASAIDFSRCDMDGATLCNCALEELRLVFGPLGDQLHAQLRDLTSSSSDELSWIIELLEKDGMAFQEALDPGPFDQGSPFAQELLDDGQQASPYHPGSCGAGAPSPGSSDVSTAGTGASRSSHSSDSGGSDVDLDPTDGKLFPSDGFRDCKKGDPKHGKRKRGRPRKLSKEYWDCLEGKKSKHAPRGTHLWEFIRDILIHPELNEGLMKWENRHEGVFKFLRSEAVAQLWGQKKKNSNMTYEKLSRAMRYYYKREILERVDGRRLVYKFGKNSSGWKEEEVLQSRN
In a few lines: as §1

Assay [15] has as its target SPI1 (Homo sapiens, UniProt P17947 1-270). The method, boiled down: as §1
Assay [16] addresses ETV1 (Homo sapiens, UniProt P50549 1-477). In a few lines:
as §1

ELF1, sequence (P32519 whole entry): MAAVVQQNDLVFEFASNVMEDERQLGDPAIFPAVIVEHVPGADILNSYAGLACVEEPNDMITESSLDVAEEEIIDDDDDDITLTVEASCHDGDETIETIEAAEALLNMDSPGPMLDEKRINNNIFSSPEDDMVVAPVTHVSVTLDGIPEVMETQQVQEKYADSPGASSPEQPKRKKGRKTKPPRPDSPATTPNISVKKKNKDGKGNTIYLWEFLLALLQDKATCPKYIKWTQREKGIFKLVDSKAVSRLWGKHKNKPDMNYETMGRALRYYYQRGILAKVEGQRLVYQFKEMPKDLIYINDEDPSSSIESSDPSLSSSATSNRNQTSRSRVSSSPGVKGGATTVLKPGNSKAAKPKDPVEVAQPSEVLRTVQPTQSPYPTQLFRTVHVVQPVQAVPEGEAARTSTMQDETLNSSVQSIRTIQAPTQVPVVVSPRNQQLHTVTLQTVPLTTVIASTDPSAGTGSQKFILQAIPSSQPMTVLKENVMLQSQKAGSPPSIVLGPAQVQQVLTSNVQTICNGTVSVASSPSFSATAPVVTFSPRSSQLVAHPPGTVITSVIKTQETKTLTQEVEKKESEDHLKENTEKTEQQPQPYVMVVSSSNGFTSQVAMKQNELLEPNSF
ELF4, sequence (Q99607 whole entry): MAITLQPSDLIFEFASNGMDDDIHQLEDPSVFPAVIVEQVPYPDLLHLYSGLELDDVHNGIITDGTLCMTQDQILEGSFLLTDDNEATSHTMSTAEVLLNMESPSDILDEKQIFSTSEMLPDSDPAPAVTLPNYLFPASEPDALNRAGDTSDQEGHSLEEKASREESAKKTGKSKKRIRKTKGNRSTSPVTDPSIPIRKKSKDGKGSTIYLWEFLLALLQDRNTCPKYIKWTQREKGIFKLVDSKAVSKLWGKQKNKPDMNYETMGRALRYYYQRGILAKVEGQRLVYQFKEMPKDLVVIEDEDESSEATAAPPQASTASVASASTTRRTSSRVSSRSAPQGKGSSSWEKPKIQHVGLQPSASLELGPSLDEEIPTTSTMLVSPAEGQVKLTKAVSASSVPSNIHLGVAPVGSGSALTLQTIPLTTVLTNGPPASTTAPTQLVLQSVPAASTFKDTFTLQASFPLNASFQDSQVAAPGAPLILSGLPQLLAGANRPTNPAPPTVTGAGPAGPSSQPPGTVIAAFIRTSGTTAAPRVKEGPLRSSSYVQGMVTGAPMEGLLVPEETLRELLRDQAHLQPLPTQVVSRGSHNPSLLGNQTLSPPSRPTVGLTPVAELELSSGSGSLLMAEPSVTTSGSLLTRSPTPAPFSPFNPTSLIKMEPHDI
ETV1, sequence (P50549 whole entry): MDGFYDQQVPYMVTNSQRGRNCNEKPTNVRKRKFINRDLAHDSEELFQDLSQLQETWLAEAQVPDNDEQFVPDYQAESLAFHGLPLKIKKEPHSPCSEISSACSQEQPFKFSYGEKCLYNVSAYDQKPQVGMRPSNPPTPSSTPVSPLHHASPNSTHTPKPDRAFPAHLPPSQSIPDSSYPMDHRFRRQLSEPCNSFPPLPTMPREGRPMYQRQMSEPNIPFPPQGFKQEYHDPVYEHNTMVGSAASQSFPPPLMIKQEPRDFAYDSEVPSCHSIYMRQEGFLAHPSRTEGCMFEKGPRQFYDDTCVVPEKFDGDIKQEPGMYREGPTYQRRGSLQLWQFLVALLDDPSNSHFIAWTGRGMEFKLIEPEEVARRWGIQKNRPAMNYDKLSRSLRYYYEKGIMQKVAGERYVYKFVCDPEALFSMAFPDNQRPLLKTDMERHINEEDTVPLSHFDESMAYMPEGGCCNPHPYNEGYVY

Take TGTGTT: the binding signal is 1.19 fold enrichment (6-mer frequency, TF over GST control) in assay [1]; 1.1 fold enrichment (6-mer frequency, TF over GST control) in assay [2]; 1.06 fold enrichment (6-mer frequency, TF over GST control) in [3]; 1.03 fold enrichment (6-mer frequency, TF over GST control) in assay [4]; 1.03 fold enrichment (6-mer frequency, TF over GST control) in assay [5]; 1.09 fold enrichment (6-mer frequency, TF over GST control) in [6]. Also, the binding signal in assay [7] is 1.26 fold enrichment (6-mer frequency, TF over GST control); in assay [8], 1.06 fold enrichment (6-mer frequency, TF over GST control); in assay [9] it was 1.06 fold enrichment (6-mer frequency, TF over GST control); in assay [10] it was 1.02 fold enrichment (6-mer frequency, TF over GST control); in assay [11], 1.16 fold enrichment (6-mer frequency, TF over GST control); in assay [12], 1.07 fold enrichment (6-mer frequency, TF over GST control). Also, the binding signal in [13] was 1.19 fold enrichment (6-mer frequency, TF over GST control); in assay [14], 1.08 fold enrichment (6-mer frequency, TF over GST control).

On to CATGTA, for which the binding signal was 1.15 fold enrichment (6-mer frequency, TF over GST control) in assay [1]; 1.06 fold enrichment (6-mer frequency, TF over GST control) in assay [2]; 1.11 fold enrichment (6-mer frequency, TF over GST control) in assay [5]; 1.04 fold enrichment (6-mer frequency, TF over GST control) in assay [6]; 1.02 fold enrichment (6-mer frequency, TF over GST control) in [15]; 1.13 fold enrichment (6-mer frequency, TF over GST control) in assay [7]. Moreover, the binding signal in assay [8] is 1.03 fold enrichment (6-mer frequency, TF over GST control); in assay [9], 1.08 fold enrichment (6-mer frequency, TF over GST control); in assay [10], 1.08 fold enrichment (6-mer frequency, TF over GST control); in assay [11], 1.14 fold enrichment (6-mer frequency, TF over GST control); in assay [12], 1.16 fold enrichment (6-mer frequency, TF over GST control); in assay [13], 1.11 fold enrichment (6-mer frequency, TF over GST control). Further, the binding signal in assay [14] was 1.03 fold enrichment (6-mer frequency, TF over GST control); in [16], 1.06 fold enrichment (6-mer frequency, TF over GST control).
